For 29 compounds, Inhibition results are on record in ChEMBL document CHEMBL1157539, “Thousands of chemical starting points for antimalarial lead identification” (Nature, 2010).

The term Inhibition denotes the drop in the measured response relative to a control, in per cent. A low value points to little suppression.

Holding throughout (format): functional
Test [1] deals with Plasmodium falciparum. Nature of the test: GSK_TCMDC: Inhibition of Plasmodium falciparum 3D7 in whole red blood cells, using parasite LDH activity as an index of growth. Test compounds present at 2uM.
In test [2] the test system is Plasmodium falciparum. Briefly: GSK_TCMDC: Inhibition of Plasmodium falciparum Dd2 in whole red blood cells, using parasite LDH activity as an index of growth. Test compounds present at 2uM.
For another test, the system named is HepG2. Briefly: GSK_TCMDC: Percent inhibition of human HepG2 cell line. Test compounds present at 10uM.

Take `COc1ccc2c(=NN=Cc3ccncc3)cc(C)[nH]c2c1`: the Inhibition in the test with Plasmodium falciparum [1] stood at 99%; in the test on Plasmodium falciparum [2], 95%; in the test with HepG2 it was 0%.

On to `CC(CNCc1cn(Cc2cc(Br)cc(Br)c2)c2ccccc12)CNc1cc(=O)c2ccccc2[nH]1` (configuration not stated), for which the Inhibition in the test with Plasmodium falciparum [1] was 100%; in the test on Plasmodium falciparum [2], 50%; with HepG2 it was 10%.

As for `CC(C)CCNc1nc(NCCCc2ccccc2)c2cc(O)ccc2n1`, the Inhibition in the test on Plasmodium falciparum [1] came out at 100%; in the test on Plasmodium falciparum [2], 95%; with HepG2, 14%.

For `O=S(=O)(c1ccccc1)C1CC1`, the Inhibition in the test with Plasmodium falciparum [1] amounted to 89%; with Plasmodium falciparum [2], 65%; in the test with HepG2, 0%.

For `COc1cccc(NC(=O)Cn2c(C)c(C(=O)C(F)(F)F)c3ccccc32)c1`, the Inhibition with Plasmodium falciparum [1] worked out at 97%; with Plasmodium falciparum [2], 94%; with HepG2 it was 2%.

As to `COc1cc2nc(NCc3nc4ccccc4[nH]3)nc(N)c2cc1OC.Cl`, the Inhibition was 97% in the test with Plasmodium falciparum [1], 10% in the test with Plasmodium falciparum [2] and 3% with HepG2.

In the case of `CNCCNCc1cccc(-c2ccc(-c3nc4ccccc4[nH]3)cc2)c1.O=C(O)C(F)(F)F`, the Inhibition is on record as 99% in the test on Plasmodium falciparum [1], 27% in the test with Plasmodium falciparum [2] and 13% in the test on HepG2.

Consider `Cc1ccc(-c2cccc3c(NC(=O)Nc4ccc5nccc(N6CCN(C)CC6)c5c4)cccc23)cn1.Cl`, for which the results for the Inhibition in the test with Plasmodium falciparum [1], in the test on Plasmodium falciparum [2] and with HepG2 were 90%, 89% and 6%, respectively.

Consider `COc1ccc2nccc(N3CCC(NCCNCc4ccc5c(n4)NC(=O)CO5)C3)c2n1.Cl` (configuration not stated), for which the Inhibition in the test with Plasmodium falciparum [1] was determined as 100%; in the test on Plasmodium falciparum [2] it was 47%; in the test with HepG2, 0%.

For `COc1ccc(CNCc2cccc(-c3cccc(-c4nc5cc(C(F)(F)F)ccc5[nH]4)c3)c2)cc1.O=C(O)C(F)(F)F`, the Inhibition in the test with Plasmodium falciparum [1] is listed as 100%; with Plasmodium falciparum [2], 91%; with HepG2, 40%.

With `Cc1cccc(CN2CCC(C(=O)Nc3ccc(-c4nc5ccccc5[nH]4)cc3)CC2)n1`, the Inhibition stood at 96% in the test on Plasmodium falciparum [1], 3% with Plasmodium falciparum [2] and 0% in the test on HepG2.

Regarding `CC1(C)NC(N)=NC(=N)N1OCc1nc(N)nc(Nc2ccccc2)n1`, the Inhibition in the test with Plasmodium falciparum [1] stood at 98%; with Plasmodium falciparum [2], 0%; with HepG2, 3%.

For `Br.CC1(C)NC(N)=NC(=N)N1OCCCc1ccc(Cl)cc1Cl`, the Inhibition was found to be 95% with Plasmodium falciparum [1], 95% in the test with Plasmodium falciparum [2] and 54% with HepG2.

With `Cc1cccc(C)c1OC(=O)C(C)C(O)C1(Sc2ccccc2)CCN(C)CC1` (configuration not stated), the Inhibition with Plasmodium falciparum [1] worked out at 98%; in the test on Plasmodium falciparum [2] it was 92%; with HepG2, 23%.

`NS(=O)(=O)CCc1cccc(Nc2nccc(-c3c(-c4cccc(NC(=O)c5c(F)cccc5F)c4)nn4ccccc34)n2)c1`: the results for the Inhibition with Plasmodium falciparum [1], in the test with Plasmodium falciparum [2] and with HepG2 were 98%, 97% and 84%, respectively.

Regarding `CC(C)c1cc(Oc2c(I)cc(CCCc3ncc[nH]3)cc2I)ccc1O.Cl`, the Inhibition is 88% with Plasmodium falciparum [1], 1% in the test with Plasmodium falciparum [2] and 28% in the test with HepG2.

As for `CN(C)CCCN1C(=O)c2[nH]nc(-c3ccc(Cl)cc3O)c2C1c1ccc(Cl)cc1` (configuration not stated), the Inhibition in the test with Plasmodium falciparum [1] is reported as 99%; in the test on Plasmodium falciparum [2], 15%; in the test with HepG2, 57%.

On to `O=C(Nc1cc(C(F)(F)F)cc(C(F)(F)F)c1)Nc1ccc(Cl)c(Cl)c1`, for which the results for the Inhibition with Plasmodium falciparum [1], in the test with Plasmodium falciparum [2] and in the test with HepG2 were 100%, 100% and 58%, respectively.

In the case of `COCCNCc1ccc(-c2cccc(CNc3ccc(OC)cc3)c2)cc1.O=C(O)C(F)(F)F`, the Inhibition was 94% with Plasmodium falciparum [1], 2% in the test on Plasmodium falciparum [2] and 16% in the test with HepG2.

Take `CN(C)c1c(CNCCCCCCNCc2ccc3ccccc3c2N(C)C)ccc2ccccc12.CS(=O)(=O)O`: the Inhibition in the test on Plasmodium falciparum [1] amounted to 100%; in the test on Plasmodium falciparum [2], 51%; in the test on HepG2, 100%.

On to `CCNc1cc(C(=O)N[C@@H](Cc2ccccc2)[C@H](O)CNC2CC3CCC2C3)cc(N2CCCCS2(=O)=O)c1.Cl` (some centres not stated), for which the figures for the Inhibition in the test with Plasmodium falciparum [1], with Plasmodium falciparum [2] and in the test on HepG2 were 99%, 73% and 0%, respectively.

For the compound `Cc1cccc2nc(-c3cccc(-c4cccc(NC(=O)Nc5ccccc5)c4)c3)[nH]c12`, the values for the Inhibition in the test with Plasmodium falciparum [1], in the test on Plasmodium falciparum [2] and in the test with HepG2 were 100%, 64% and 8%, respectively.

Take `COc1ccc2c(=NN=Cc3cccc(F)c3)cc(C)[nH]c2c1`: the Inhibition in the test with Plasmodium falciparum [1] is given as 100%; in the test on Plasmodium falciparum [2] it was 100%; in the test on HepG2, 17%.

For `Br.CCC(CCON1C(N)=NC(N)=NC1(C)C)c1ccc(Cl)c(Cl)c1` (configuration not stated), the Inhibition with Plasmodium falciparum [1] came out at 94%; with Plasmodium falciparum [2], 98%; in the test with HepG2, 68%.

`COc1ccc(C(=O)CCc2ccc(O)cc2)cc1`: the Inhibition with Plasmodium falciparum [1] is recorded as 96%; in the test on Plasmodium falciparum [2] it was 90%; in the test on HepG2 it was 0%.

On to `N#Cc1cncc(-c2nc3c(N4CCC(Cc5ccccc5)CC4)cccc3n2CCNCc2ccccc2)c1.O=C(O)C(F)(F)F`, for which the Inhibition in the test on Plasmodium falciparum [1] amounted to 99%; in the test with Plasmodium falciparum [2], 99%; with HepG2 it was 2%.

For `c1ccc(Oc2ccc(Nc3ccnc4ccc(-c5ccco5)cc34)cc2)cc1`, the Inhibition in the test on Plasmodium falciparum [1] worked out at 87%; with Plasmodium falciparum [2], 32%; in the test with HepG2, 0%.

For `COc1ccc(Cn2ccc3c4c(N)nc(N)nc4ccc32)cc1`, the results for the Inhibition with Plasmodium falciparum [1], with Plasmodium falciparum [2] and in the test on HepG2 were 100%, 93% and 90%, respectively.

`Cc1ccc2[nH]c(-c3ccccc3N)cc2c1`: the Inhibition is 97% in the test with Plasmodium falciparum [1], 8% in the test on Plasmodium falciparum [2] and 11% in the test on HepG2.
